The source of these data is PubChem BioAssay AID602141 (Sanford-Burnham Center for Chemical Genomics, 2011).

Molecules are shown by their SMILES. Screen size: about 360,000 compounds; about 1,300 (0.36%) were called active. Many of the other results were omitted from the sample, so actives are more common in it than they were. Values without a mark were called inactive.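 Rule for the calls: active = corrected activity change at or below -50% at 5 µM; inactive = the rest.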

The test is described as follows: cytotoxicity in KKLEB CF airway cells, primary screen, cytotoxicity control for CF NF-kB inhibitor project, cell-based, uHTS, fluorescence assay plates (AID 602141). The following applies: KKLEB CF airway cells viability, ATPlite luminescence, overnight; at 5 µM; stronger effect = lower value; cells stimulated with P. aeruginosa culture filtrate. In general terms: In ATP-based viability assays light output follows the ATP content of the culture.
Turning to `O=C(NCCCN1CCCCC1)C1CC(=O)N(CCc2ccccc2)C1` (centres undefined), the activity change (cytotoxicity) is -3.7%. As for `COC(=O)c1ccc(CNC(=O)C2CCC(=O)N(Cc3ccccn3)C2)cc1` (centres undefined), the activity change (cytotoxicity) is -4.5%. For `CCOc1ccccc1NS(=O)(=O)c1cc2c3c(c1)C(C)C(=O)N3CCC2` (centres undefined), the activity change (cytotoxicity) is 7.2%. For `CC(=O)c1ccc(NC(=O)C(C)N(C)CC(=O)Nc2ccccc2Cl)cc1` (centres undefined) the value was -7%; for `CS(=O)(=O)N(CC(=O)N/N=C/c1ccccn1)c1ccc(Oc2ccccc2)cc1`, 1.8%; for `O=C(Nc1ccncc1)c1c(F)cccc1F`, -51.3% (active). For `Cc1cc(C)c2c(=O)n3c(nc2c1)C(CC(C)C)NC(=O)c1cc2ccccc2cc1-3` (centres undefined) the value was -9%; for `O=S(=O)(c1ccccc1)c1nc(Cc2ccccc2)oc1N1CCOCC1`, -0.9%. In the case of `N#CC(=C1SC=CS1)c1nc(-c2ccccc2)cs1`, the activity change (cytotoxicity) is 9.6%. For `S=C(NN=Cc1ccccn1)Nc1ccccn1` the value was -63.5% (active). Then `CC(C)c1ccc(/C=C2\NC(=O)NC2=O)cc1`, with 11.8%; and `Cc1ccc2c(c1)N(CC(=O)N1CCC(O)CC1)C(=O)CO2`, with 7.7%; and `Cc1ccc(C(NC(=O)C2CCN(CCOc3ccc(Cl)cc3Cl)CC2)c2ccccn2)cc1` (centres undefined), with -0.6%. Then `COc1ccc(S(=O)(=O)NC(CC(=O)NCc2ccccc2OC)c2ccco2)cc1` (centres undefined), with 5%. As for `COc1ccc(C2CC(=O)C=C(NCC3CCCO3)C2)cc1` (centres undefined), the activity change (cytotoxicity) was 0%. For `CCCn1nnc2sc3c(c2c1=O)CCC(C)C3` (centres undefined) the value was -55.8% (active); for `Cc1ccc(S(=O)(=O)N(C)C)cc1NC(=O)CN1c2cccc3cccc(c23)S1(=O)=O`, -28.1%; for `Clc1ccc(-c2cc(-c3ccccn3)on2)c(Cl)c1`, -62.1% (active). Then `Cc1ccc(C)c(NC(CC(=O)c2ccccc2)C(=O)OCC(=O)c2cccs2)c1` (centres undefined), with 5.7%; and `CN(C(=O)Nc1ccc(Cl)cc1)n1cnc2ccccc2c1=O`, with 6.1%. For `O=C(CCl)N(Cc1cccc([N+](=O)[O-])c1)c1cccc(Cl)c1` the value was -96.2% (active). Regarding `CO[C@@H]1[C@@H](OC(N)=O)[C@@H](O)C(Oc2ccc3c(O)c(NC(=O)c4ccc(O)c(CC=C(C)C)c4)c(=O)oc3c2C)OC1(C)C` (some centres undefined), the activity change (cytotoxicity) was 44.1%.

For the molecule `O=C(NCc1ccncc1)c1ccc(NS(=O)(=O)c2cccc([N+](=O)[O-])c2)cc1`, the activity change (cytotoxicity) is -3%. With `O=C(Nc1nnc(-c2ccc(F)cc2)s1)c1c(F)cccc1Cl`, the activity change (cytotoxicity) was 7.4%.
